What all share (type): functional
Assay [1] relates to Plasmodium falciparum. The assay is described as follows: GSK_TCMDC: Inhibition of Plasmodium falciparum 3D7 in whole red blood cells, using parasite LDH activity as an index of growth. Test compounds present at 2uM.
For assay [2], the system named is Plasmodium falciparum. Put plainly: GSK_TCMDC: Inhibition of Plasmodium falciparum Dd2 in whole red blood cells, using parasite LDH activity as an index of growth. Test compounds present at 2uM.
Assay [3] concerns HepG2. Put plainly: GSK_TCMDC: Percent inhibition of human HepG2 cell line. Test compounds present at 10uM.

The record followed here is ChEMBL document CHEMBL1157539, “Thousands of chemical starting points for antimalarial lead identification” (Nature, 2010).

As for `CCC(=O)N1CCc2cc(Br)cc(S(=O)(=O)N3CC(C)CC(C)C3)c21` (stereo not drawn), the Inhibition in assay [1] was 85%; in assay [2], 84%; in assay [3], 5%.

On to `O=C(/C=C/c1ccc(Cl)cc1Cl)N1CCC(CCN2CCC(c3c[nH]c4ccccc34)CC2)CC1`, for which the results for the Inhibition in assay [1], in assay [2] and in assay [3] were 98%, 37% and 94%, respectively.

Regarding `O=C(NCCc1cccc(F)c1)c1cc(Br)cc(N2CCN(c3ccncc3)CC2)c1.O=C(O)C(F)(F)F`, the Inhibition in assay [1] came to 100%; in assay [2], 86%; in assay [3], 34%.

For `CC(CN1CCN(C)CC1)C(=O)Nc1ccc(-c2ccc(-c3nc4cc(C(F)(F)F)ccc4[nH]3)cc2)cc1` (stereo not drawn), the Inhibition in assay [1] is 100%; in assay [2], 100%; in assay [3], 19%.

With `Clc1cc(Cl)c2cc(CNCCCNc3ccc4ccccc4n3)[nH]c2c1.O=C(O)C(F)(F)F`, the Inhibition in assay [1] was 99%; in assay [2], 54%; in assay [3], 98%.

Consider `Fc1ccc2[nH]cc(CCNCc3ccc(-c4cccc(-c5nc6ccccc6[nH]5)c4)cc3)c2c1.O=C(O)C(F)(F)F`, for which the values for the Inhibition in assay [1], in assay [2] and in assay [3] were 100%, 99% and 69%, respectively.

`Nc1c2ccccc2nc2cc(Cl)ccc12`: the values for the Inhibition in assay [1], in assay [2] and in assay [3] were 100%, 86% and 24%, respectively.

Consider `CCNc1cc(C(=O)N[C@@H](Cc2ccccc2)[C@H](O)CNC(CC)c2cccc(Cl)c2)cc(N2CCCC2=O)c1.Cl` (stereo partly drawn), for which the Inhibition in assay [1] was determined as 97%; in assay [2], 99%; in assay [3], 12%.

With `O=[N+]([O-])c1ccc(Nc2nc(N/N=C/c3cccc(O)c3)nc(N3CCCC3)n2)cc1`, the Inhibition is 88% in assay [1], 9% in assay [2] and 0% in assay [3].

On to `O=C(Nc1ccc(Cl)cc1)N[C@H]1CCN(CCCCCNC(=O)C2CC2c2ccc(Cl)c(Cl)c2)C1` (stereo partly drawn), for which the figures for the Inhibition in assay [1], in assay [2] and in assay [3] were 96%, 1% and 24%, respectively.

With `Cn1cc(C(=O)Nc2cccc(-c3cccc(-c4nc5ccccc5[nH]4)c3)c2)n(C)c1=O`, the Inhibition in assay [1] came out at 99%; in assay [2], 60%; in assay [3], 0%.

Regarding `CC(C)N1CCC(N(Cc2ccc(-c3ccc(C(F)(F)F)cc3)cc2)C(=O)Cn2c(CCc3cccc(F)c3F)cc(=O)c3c2CCC3)CC1.O=C(O)C(O)C(O)C(=O)O`, the Inhibition in assay [1] is on record as 100%; in assay [2], 62%; in assay [3], 30%.

`COc1ccc2nccc([C@@H](O)CN3CCC(c4cc(-c5ccc(Cl)cc5)[nH]n4)CC3)c2n1`: the Inhibition in assay [1] is recorded as 97%; in assay [2] it was 56%; in assay [3], 43%.

As for `Cc1noc(C)c1-c1ccc2c(Nc3ccccc3N3CCOCC3)c(C(=O)NCc3ccccc3)cnc2c1.Cl`, the values for the Inhibition in assay [1], in assay [2] and in assay [3] were 91%, 6% and 23%, respectively.

In the case of `COc1ccc(CCNC(C)Cc2ccc(C(=O)Nc3ccc(CC(C)NCCc4cccc(Cl)c4)cc3)cc2)cc1` (stereo not drawn), the Inhibition in assay [1] stood at 100%; in assay [2] it was 89%; in assay [3], 99%.

As for `COc1ccc(CNCc2ccc(-c3cccc(-c4nc5cc(C(F)(F)F)ccc5[nH]4)c3)cc2)cc1.O=C(O)C(F)(F)F`, the figures for the Inhibition in assay [1], in assay [2] and in assay [3] were 100%, 100% and 59%, respectively.

In the case of `CC1CN(Cc2cccc(-c3ccc(-c4nc5cc(F)ccc5[nH]4)cc3)c2)CC(C)O1.O=C(O)C(F)(F)F` (stereo not drawn), the Inhibition was 87% in assay [1], 88% in assay [2] and 45% in assay [3].

In the case of `OCC1CCN(Cc2cccc(C#Cc3cc4ncnc(Nc5ccc(OCc6cccc(F)c6)c(Cl)c5)c4s3)n2)CC1`, the Inhibition in assay [1] worked out at 99%; in assay [2] it was 95%; in assay [3], 41%.

Turning to `COc1cc(Cc2cnc(N)nc2N)ccc1OCc1ccc(-c2ccccc2C#N)cc1`, the Inhibition in assay [1] stood at 93%; in assay [2], 3%; in assay [3] it was 32%.

On to `Cc1ccc2c(c1C)NC(=O)C21NN=C(c2ccccc2)S1` (stereo not drawn), for which the figures for the Inhibition in assay [1], in assay [2] and in assay [3] were 97%, 65% and 31%, respectively.

As for `Cl.O=C(O)CCCN1CCCC(=C(c2ccccc2)c2ccccc2)C1`, the Inhibition stood at 82% in assay [1], 2% in assay [2] and 0% in assay [3].

Take `CC(C)NC(=N)NN=Cc1ccc(Cl)c(Cl)c1`: the Inhibition in assay [1] was determined as 100%; in assay [2] it was 12%; in assay [3], 0%.

Consider `O=C(NCCCN(Cc1ccc(F)cc1)c1ccccn1)C(c1cc2ccccc2o1)N1CCN(C(c2ccccc2)c2ccccc2)CC1` (stereo not drawn), for which the results for the Inhibition in assay [1], in assay [2] and in assay [3] were 97%, 53% and 14%, respectively.

As to `Cc1nc2ccc(-c3ccc(OC(F)(F)F)cc3)cc2c(O)c1C#N`, the figures for the Inhibition in assay [1], in assay [2] and in assay [3] were 98%, 97% and 0%, respectively.

Turning to `CCN(CCNC(=O)Cn1c(C)cc2cc([N+](=O)[O-])ccc21)c1cccc(C)c1`, the Inhibition in assay [1] is recorded as 97%; in assay [2], 95%; in assay [3], 0%.

`CCCCCCN(CCCCCC)CC(O)c1c(OC)ccc2ccccc12.Cl` (stereo not drawn): the Inhibition in assay [1] worked out at 100%; in assay [2] it was 100%; in assay [3], 18%.

For the molecule `Cc1nc(C)c(-c2ccc(Oc3ccc(Cl)cc3Cl)cc2)c(O)c1Br`, the Inhibition in assay [1] is on record as 98%; in assay [2], 94%; in assay [3], 3%.

Take `NS(=O)(=O)c1cccc(-c2ccc3ncc(N4CCOCC4)nc3c2)c1`: the Inhibition in assay [1] was 96%; in assay [2], 74%; in assay [3] it was 17%.

For `COc1cc(C(=O)N2C(c3nccs3)C(C(=O)N(OC)C(C)c3ccccc3)CC2(CC(C)C)C(=O)OC(C)(C)C)ccc1C(C)(C)C` (stereo not drawn), the results for the Inhibition in assay [1], in assay [2] and in assay [3] were 92%, 92% and 12%, respectively.

Take `CCOc1cc(C(=O)NC2CCN(Cc3ccccc3)CC2)ccc1-c1nc2cc(Cl)c(F)cc2[nH]1`: the Inhibition in assay [1] is 100%; in assay [2], 51%; in assay [3], 13%.

Turning to `Cc1cc(N2CCCC2)nc(Nc2ccc(NC(=O)c3ccco3)cc2)n1`, the Inhibition in assay [1] was found to be 100%; in assay [2], 43%; in assay [3] it was 23%.
